Compound activity as filed in PubChem.
TRPV1 potentiator – human TRPV1 potentiation; 320,000 compounds, 0.02% hits; Q8NER1; potentiation, % at 8.33 µM; TRPV1-expressing cells, Fluo-8 calcium influx, capsaicin EC20 potentiation; in the data active = potentiation above about 80%; inconclusive = between about 30% and that limit
Target sequence (Q8NER1 whole entry, looked up): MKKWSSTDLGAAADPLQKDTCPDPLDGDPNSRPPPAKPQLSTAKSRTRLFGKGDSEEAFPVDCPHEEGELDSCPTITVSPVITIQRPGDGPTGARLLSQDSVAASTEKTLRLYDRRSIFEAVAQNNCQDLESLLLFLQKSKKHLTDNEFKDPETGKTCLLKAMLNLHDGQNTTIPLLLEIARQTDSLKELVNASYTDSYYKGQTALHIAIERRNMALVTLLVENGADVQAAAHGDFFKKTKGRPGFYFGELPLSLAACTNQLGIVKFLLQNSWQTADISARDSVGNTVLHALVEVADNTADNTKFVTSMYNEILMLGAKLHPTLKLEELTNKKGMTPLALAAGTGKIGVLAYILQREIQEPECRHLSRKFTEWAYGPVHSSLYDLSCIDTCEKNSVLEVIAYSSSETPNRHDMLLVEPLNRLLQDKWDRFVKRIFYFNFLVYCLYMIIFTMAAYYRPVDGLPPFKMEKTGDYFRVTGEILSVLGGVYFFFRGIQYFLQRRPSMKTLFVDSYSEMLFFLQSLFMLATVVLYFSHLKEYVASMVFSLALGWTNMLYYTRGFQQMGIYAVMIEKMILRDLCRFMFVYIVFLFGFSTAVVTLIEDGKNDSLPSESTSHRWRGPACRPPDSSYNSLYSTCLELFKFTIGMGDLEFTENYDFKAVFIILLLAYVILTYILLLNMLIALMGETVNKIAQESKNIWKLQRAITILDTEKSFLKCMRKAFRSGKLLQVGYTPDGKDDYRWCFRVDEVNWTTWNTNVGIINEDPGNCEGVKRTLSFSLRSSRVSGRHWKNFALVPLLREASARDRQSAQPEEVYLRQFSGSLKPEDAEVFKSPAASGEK
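Cells expressing TRPV1 were dye-loaded with Fluo-8 and read kinetically: 10 s baseline, 3 min after compound (agonist portion), then 2 min after EC20 capsaicin (allosteric enhancer portion). Calcium-bound dye fluorescence at 480/520 nm.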
TRPV1 agonist – activates the human vanilloid receptor TRPV1; activation, % at 8.33 µM; AID 540275; Q8NER1; TRPV1-expressing cells, Fluo-8 calcium influx, agonist mode; 320,000 compounds, 0.19% hits; in the data active = activation above about 80%; inconclusive = between about 30% and that limit
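TRPV1-expressing cells were cultured overnight at 35.5C and loaded with Fluo-8 calcium dye for 40 to 90 min at room temperature. After a 10 s baseline, compound was added and calcium influx was read kinetically for 3 min (ex 480/em 520 nm).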
KCNH2 3.1 inh – KCNH2 3.1 (human) potassium channel inhibition. U2OS KCNH2 3.1, thallium flux FluxOr; stronger effect = lower value. activity change, % (tested at about 1.8 µM). 340,000 compounds, 0.95% hits. AID 720553;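 active = maximum activity change below -70%; inconclusive = maximum activity change from -70% to -50%; inactive = maximum activity change above -50%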;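 also: thallium influx rate constant from kinetic fluorescence after stimulation buffer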
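Normalized rate constant (relative to positive and negative DMSO controls) derived from a 2 min kinetic fluorescence read after stimulation; U2OS cells expressing the 3.1 isoform via virus at 1.77 x 10^8 /mL.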
KCNH2 WT inh – blocks the wildtype human KCNH2 potassium channel | U2OS, BacMam KCNH2, thallium flux FluxOr; stronger effect = lower value | 340,000 compounds, 0.37% hits | AID 720551 | activity change, % at 1.84 µM;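 active = maximum activity change below -70%; inconclusive = maximum activity change between -70% and -50%; inactive = maximum activity change above -50%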
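U2OS cells were transduced with wild-type KCNH2 virus (2.03 x 10^8 / mL) for 4 h at room temperature, then cultured overnight at 37 C. Thallium flux was read with FluxOr dye. Rate constants were normalized to DMSO controls.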
A number is an active result; – = inactive; ? = inconclusive; · = no result shown. Sampled rows, rich in hits. Any-hit rate of the full collection: about 1.2%.

SMILES | TRPV1 potentiator | TRPV1 agonist | KCNH2 3.1 inh | KCNH2 WT inh
CCOC(=O)N1CCN(C(=O)CNS(=O)(=O)c2cccs2)CC1 | – | – | – | –
O=C(COC(=O)/C=C/c1cccc(Cl)c1Cl)Nc1ccc2[nH]c(=O)[nH]c2c1 | – | – | – | –
Cc1ccc(C(=O)c2c3ccc(C(F)(F)F)cc3[n+]([O-])n2CCCN)cc1 | – | – | -85 | –
CCN(CC(=O)Nc1c(F)cccc1F)C(=O)C1CCN(C(=O)Nc2ccccc2)CC1 | – | – | – | –
COc1ccc(-c2cc(-c3cccs3)nc3sc(C#N)c(N)c23)cc1 | – | – | – | –
O=C(c1ccc(Cl)cc1)C1CCCN(Cc2cnn(-c3ccccc3)c2)C1 (stereo not drawn) | – | – | -87.5 | -78.2
Cn1c(C(=O)N2CCN(c3ccc([N+](=O)[O-])cc3)CC2)cc2c(=O)[nH]c3ccccc3c21 | – | – | -96 | -71
Cc1ccc(Cn2nnnc2CN2CCC(c3nc4ccc(Cl)cc4[nH]3)CC2)cc1 | – | – | -87.9 | –
O=C(NCCCN1CCc2ccccc2C1)Nc1ccc(Br)cc1 | – | ? | -80.3 | –
Cc1ccc2c(c1)CCCN2CC(=O)N(C)c1c(N)n(Cc2ccccc2)c(=O)[nH]c1=O | – | – | – | –
Cc1cccc(NC(=O)CN2C(=O)S/C(=C\c3cc(C)n(C)c3C)C2=O)c1 | – | – | – | –
COCCNC(=O)c1ccc(N2CC3CC(C2)c2cccc(=O)n2C3)c(NC(=O)c2ccc(F)cc2)c1 (stereo not drawn) | – | – | – | –
CC(C)Cc1nc(N2CCN(C(=O)C(C)C)CC2)c(C#N)c2c1CCC2 | – | – | – | –
Cc1ccc(C)c(CNc2ccc(S(=O)(=O)N3CCCCC3)cc2)c1 | – | – | -100.4 | -155.0
COc1ccc(CN2CCC(C(=O)c3ccc(F)cc3)CC2)cc1 | – | – | -73.0 | –
COc1ccc(/C=C/CN2CCCC(C(=O)c3ccc(OC)c(F)c3)C2)cc1 (stereo not drawn) | – | – | -90 | –
O=C(CN1CCN(c2cccc(C(F)(F)F)c2)CC1)N(C1CCCC1)C1CCS(=O)(=O)C1 (stereo not drawn) | – | – | – | –
CCCCN1C(=O)C(CC(=O)NC2CC2)CC(C(=O)N2CCOCC2)=C1C (stereo not drawn) | · | · | – | –
CC(=O)Nc1ccc(S(=O)(=O)N2CCC(c3nnc(-c4ccc(C)cc4)o3)CC2)cc1 | – | – | -137 | –
COc1ccc(C(=O)C2CCN(C(=O)c3ccc(F)cc3)CC2)cc1 | – | – | – | –
Cc1cc(C(=O)N/N=C/c2cccc(OC(=O)c3cccc(Br)c3)c2)n[nH]1 | – | – | -190.6 | -151.2
Cc1ccc(-n2c(SCC(=O)Nc3ccc4c(c3)OCO4)nnc2-c2cccs2)cc1 | – | – | ? | -154
C[C@@H]1CN([C@@H](C)CO)C(=O)c2cc(N(C)C)ccc2O[C@@H](C)CCCCO[C@@H]1CN(C)Cc1ccc2c(c1)OCO2 | · | · | – | –
CCOC(=O)C1(Cc2ccccc2C(F)(F)F)CCN(C(C)CCn2cccn2)CC1 (stereo not drawn) | – | – | -85 | –
CN(Cc1ccccc1)C(=O)c1[nH]cnc1C(=O)Nc1ccccc1F | · | · | – | –
SMILES | TRPV1 potentiator | TRPV1 agonist | KCNH2 3.1 inh | KCNH2 WT inh
CC1(c2ccc3ccccc3c2)NC(=O)N(CC(=O)O)C1=O (stereo not drawn) | – | – | – | –
C/C(=N\NC(=O)c1ccncc1)c1cccc(NC(=O)c2ccc(C(C)(C)C)cc2)c1 | – | 85 | – | –
O=C(NCC1CCCO1)c1cncc(Br)c1 (stereo not drawn) | – | – | -145 | –
COC(=O)c1ccc(C(=O)Nc2ccc3c(c2)C(=O)NC3=O)cc1 | – | – | -96 | –
Cc1cccc(CN(C)C[C@H]2OCc3cnnn3CCCC(=O)N([C@H](C)CO)C[C@@H]2C)c1 | · | · | – | –
CC1CCN(c2ccc3c(c2)S(=O)(=O)c2cccc(C(=O)NC4CCCCC4)c2C3=O)CC1 | – | ? | – | –
O=c1c(Cc2c(F)cccc2Cl)c(O)ccn1CCc1ccccn1 | – | – | -92 | –
COc1ccc(CN(C)C[C@@H]2OCc3cnnn3CCCC(=O)N([C@H](C)CO)C[C@H]2C)cc1 | · | · | – | –
COc1ccc(CNC(=O)c2ccccc2SCC(=O)NCc2ccco2)cc1 | – | – | – | –
Nc1ccccc1-c1ccc([N+](=O)[O-])cc1 | · | · | – | –
CSc1oc(-c2ccccc2)nc1S(=O)(=O)c1ccc(F)cc1 | – | – | -89.8 | –
COC(=O)c1cc(S(=O)(=O)N2CCN(c3ccccc3F)CC2)c[nH]1 | – | – | -78.7 | –
O=C(C[n+]1ccccc1)Nc1cc(C(F)(F)F)ccc1Cl | – | – | – | –
CC(=O)C[C@H](O)CC(=O)[C@H]1OC(=O)CCCCCCc2ccccc21 | · | · | – | –
Nc1nc(CN2CCCCCC2)nc(Nc2ccc(F)cc2)n1 | – | – | -73 | –
Cc1cc(N)n(-c2ccc([N+](=O)[O-])cc2)n1 | – | – | – | –
C[C@H]1CN([C@@H](C)CO)C(=O)c2cc(C#CCC3CCCC3)cnc2O[C@@H]1CN(C)C(=O)CC1CC1 | · | · | – | –
Cn1c(N)c(C(=O)COC(=O)COc2ccc(Cl)cc2Cl)c(=O)n(C)c1=O | · | · | – | –
CCCCN1C[C@H](c2ccccc2)[C@@H](CC(=O)NC)C1=O | · | · | – | –
CC1CCCC(C)N1CCCNC(=O)c1ccc2nc(N3CCCCC3)sc2c1 (stereo not drawn) | – | – | – | -158
Cc1cccc(-n2c(SCC(=O)Nc3ccc4c(c3)OCO4)nnc2-c2ccoc2C)c1 | – | – | -71 | -90
COc1cccc(C2c3[nH]c4ccccc4c3C[C@H]3C(=O)N(CCCOC(C)C)CC(=O)N23)c1 (stereo partly drawn) | – | – | -156 | –
Clc1ccc2nc(C3CCN(Cc4nnnn4C4CCCCC4)CC3)[nH]c2c1 | – | – | – | –
CN(C)C1=NCCN1CCCC1CCCCC1 | ? | – | – | –
CC1CCN(S(=O)(=O)c2ccc3c(c2)c(=O)c(C(=O)N2CCCCC2)cn3C)CC1 | – | – | – | –
SMILES | TRPV1 potentiator | TRPV1 agonist | KCNH2 3.1 inh | KCNH2 WT inh
C[C@H](CO)N1C[C@H](C)[C@H](CN(C)C(=O)c2ccccc2)OCc2ccccc2-c2c(n(C)c3ccccc23)C1=O | · | · | – | –
Oc1ccc(Cl)cc1CNc1cnc2ccccc2c1 | – | – | – | -223.6
COc1ccccc1/C=C(/NC(=O)c1ccccc1)C(=O)NCCCn1ccnc1 | – | – | – | –
COc1ccc(C(O)c2cnc(C)n2Cc2ccccc2)cc1 (stereo not drawn) | · | · | – | –
CN(C)S(=O)(=O)Nc1cccc(Br)c1 | – | – | – | -126.3
Nn1c(SCc2cccc(F)c2)nnc1-c1cccnc1 | – | – | – | –
O=c1[nH]c(CN2CCN(C/C=C/c3ccccc3)CC2)nc2cc(Cl)ccc12 | – | – | -99.2 | -110.2
C/C(=N/NC(=O)c1ccncc1)c1ccc(NC(=O)c2ccccc2)cc1 | – | ? | – | –
COc1ccccc1NC(=O)C(C)OC(=O)CSCC(=O)Nc1cc(C)on1 (stereo not drawn) | – | – | – | –
CC(=O)N1CCN(c2nc(CC(C)C)c3c(c2C#N)CCC3)CC1 | – | 93.1 | – | –
N#Cc1sc2nc(C3CC3)cc(-c3ccc(Cl)cc3)c2c1N | – | – | -72 | –
